esBAF inh: blocks esBAF chromatin remodeling in mouse ES cells. reporter increase, % at 12.5 µM. 350,000 tested, 2% active. Bmi1-luciferase knock-in reporter, 24 h; 100% = twice the neutral-well signal; in the data active = activation above about 40%; inconclusive = no clear call, values can overlap the other calls;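 also: a rise in the Bmi1 reporter signal indicates esBAF inhibition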
SMARCA2 act: SMARCA2 function activation, primary screen | MG213 cells, MMTV-luciferase reporter, dexamethasone, overnight | activation, % at 9.1 µM | 370,000 tested, 1% active; in the data active = activation above about 7.8%
Gli-Sufu antag: Gli-Sufu pathway antagonism; Sufu-KO-LIGHT fibroblasts, Gli luciferase reporter luminescence; inhibition, % at 5 µM; 340,000 tested, 0.74% active; AID 588413;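 active = inhibition above about 55%, limit read from the data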
697 NFkB inh: inhibitors of the PMA/ionomycin-induced NF-kB reporter in 697 B cells; inhibition, % at 4 µM; 330,000 tested, 0.33% active; 697 B-cell NF-kB luciferase reporter, 16 h; AID 435022; in the data active = inhibition above about 35%
Jurkat NFkB inh: lowers PMA/ionomycin-induced NF-kB signal in Jurkat cells. inhibition, % at 4 µM. PMA/ionomycin-induced NF-kB luciferase reporter, luminescence. AID 435003. 330,000 tested, 0.53% active; in the data active = inhibition above about 50%
SMARCA2 act conf: SMARCA2 activation, confirmation screen. MG213 cells, MMTV-luciferase with dexamethasone, luminescence, overnight; MG213 cells expressing E1A, Rb sequestered; DMSO wells 0%, reference activator 100%. 3,500 tested, 30% active. shares compounds with SMARCA2 act. activation, % at 9.1 µM;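 active = activation above its plate's cutoff, the mean activation of tested wells plus 3 SD, cut at about 7.9% in these data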
VP16 Luc act: counter-screen for SMARCA2 activators: GAL4-VP16 luciferase reporter activation. HEK293 GAL4-VP16 pG5luc reporter, luciferase luminescence; scaled: DMSO wells 0%, SAHA wells 100%. shares compounds with SMARCA2 act. 3,500 tested, 41% active. activation, % at 9.1 µM;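 active = activation above the solvent-only control well mean plus 3 SD, averaged across control plates, cut at about 5.2% in these data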
Hits are given with their value; - = inactive; ? = inconclusive; . = no result shown; ! = not confirmed by another sample. Most compounds without a hit are left out; they make up all but 3.3% or so of the library.

SMILES	esBAF inh	SMARCA2 act	Gli-Sufu antag	697 NFkB inh	Jurkat NFkB inh	SMARCA2 act conf	VP16 Luc act
Cc1ccc(S(=O)(=O)N(C)C[C@H]2Oc3cc(C#Cc4ccncc4)ccc3S(=O)(=O)N([C@H](C)CO)C[C@@H]2C)cc1	-	.	.	.	.	.	.
COc1ccc(NC(=O)N(C)C[C@H]2OCCCC[C@H](C)Oc3ccc(NC(=O)Nc4ccc(F)cc4)cc3C(=O)N([C@@H](C)CO)C[C@@H]2C)cc1	-	.	.	.	.	.	.
Cc1cc(Cl)c2oc(C(=O)N3CCN(c4cccc(C)n4)CC3)c(C)c2c1	74	11	-	-	-	-	15
Cc1ccc(C(=O)Nc2ccc(O)c(C(=O)O)c2)o1	-	9.3	-	-	-	-	-
CCn1c(-c2ccc(N)cc2)nc2ccccc21	-	-	-	-	-	.	.
CCN(CC)CCCNC(=O)c1ccc2c3n(nc2c1)-c1ccc(Cl)cc1CO3	-	11	-	-	-	23	7.2
Cc1cc(C)nc(NC(=O)c2cccc(Br)c2)n1	-	-	-	-	-	.	.
CCCNc1ccc(C(=O)OCC)cc1[N+](=O)[O-]	52	9.3	-	-	-	8.4	-
C[C@@H]1CN([C@@H](C)CO)S(=O)(=O)c2ccc(Br)cc2O[C@@H]1CN(C)Cc1ccccc1	-	.	.	.	.	.	.
COc1ccc(NC(=O)N(C)C[C@H]2Oc3cc(C#CCC(C)C)ccc3S(=O)(=O)N([C@@H](C)CO)C[C@@H]2C)cc1	-	.	.	.	.	.	.
CCOC(=O)c1c(NC(=O)CSc2n[nH]c(-c3ccco3)n2)sc(C)c1C	-	-	-	-	-	.	.
COc1ccnc(Oc2ccc3ccccc3c2)c1C#N	.	14	-	-	-	-	7.9
O=C(C[C@H]1CC[C@H](NS(=O)(=O)c2ccccc2)[C@H](CO)O1)NCCN1CCCCC1	-	.	.	.	.	.	.
Cc1ccc2c(COC(=O)C3=COCCO3)cc(=O)oc2c1	?	8.5	-	.	.	-	8.4
O=C(CNCc1cccc2ccccc12)Nc1ccccc1[N+](=O)[O-]	.	9.7	-	-	-	-	-
COc1ccc(OC)c2sc(N(CCCN(C)C)C(=O)CCS(=O)(=O)c3ccccc3)nc12	.	9.9	-	-	-	-	-
Cc1ccccc1C(=O)NNC1CC(=O)N(c2ccc3c(c2)OCCO3)C1=O (configuration not stated)	.	-	-	-	-	.	.
Cc1nnc(N/N=C\c2ccc(-c3cccc(C(=O)O)c3)o2)n1N	.	9.1	-	-	-	-	-
O=C(Nc1cccc(Cl)c1)c1ccc2c(c1)OCCO2	-	9.0	-	-	-	-	8.7
O=C(Nc1ccccc1F)c1csc([C@@H]2C[C@H](O)[C@@H](CO)O2)n1	-	11	.	.	.	-	-
O=C(Nc1cccc2nsnc12)c1ccc2c(c1)OCCO2	-	8.8	-	-	-	-	9.7
C[C@@H]1CN([C@H](C)CO)C(=O)c2cc(NC(=O)Cn3cnnn3)ccc2O[C@H]1CN(C)C(=O)Nc1ccc(F)cc1	-	.	.	.	.	.	.
CN(C)C(=O)C[C@@H]1CC[C@H](NC(=O)c2ccc(F)cc2)[C@H](CO)O1	-	.	.	.	.	.	.
CCOC(=O)c1sc(NC(=O)c2cncc(Br)c2)nc1C	.	10	.	.	.	-	9.3
C[C@H]1CN([C@@H](C)CO)C(=O)CCCn2cc(nn2)CO[C@H]1CN(C)Cc1cccc2c1OCCCO2	-	.	.	.	.	.	.
SMILES	esBAF inh	SMARCA2 act	Gli-Sufu antag	697 NFkB inh	Jurkat NFkB inh	SMARCA2 act conf	VP16 Luc act
O=S(=O)(N[C@@H]1CC[C@@H](CCn2cc(C3(O)CCCC3)nn2)O[C@@H]1CO)c1ccc(F)cc1	-	.	.	.	.	.	.
Nc1cc2c3c(cccc3c1)C(=O)N(CCN1CCCC1)C2=O	-	20	-	.	.	30	-
CO[C@@H]1CN(C)C(=O)c2cc(NC(=O)c3cccc(F)c3)ccc2OC[C@@H](C)N(C(C)=O)C[C@@H]1C	-	.	.	.	.	.	.
Nc1ccc(O)c2c(=O)cc(-c3ccccc3Cl)oc12	.	8.1	-	-	-	-	11
O=C(NNC1CC(=O)N(c2ccc3c(c2)OCCO3)C1=O)c1ccccc1 (configuration not stated)	-	8.6	-	-	-	-	-
O=C(CNc1ccc(Br)cc1)c1ccc(Br)s1	58.2	9.3	-	-	-	10.1	-
COc1cccc(C(=O)NCCSc2ccc(F)cc2)c1	.	16	-	-	-	12	10.0
Cc1cc(N/N=C/c2ccccc2O)c2ccccc2n1	-	-	-	-	-	.	.
CN1CCc2c(sc3c2C(=O)NC(c2cccc(OC(=O)c4cccs4)c2)N3)C1 (configuration not stated)	42.4	14.0	-	-	-	-	11.5
C=C1C(=O)[C@]23C[C@H]1CC[C@H]2[C@]1(C)[C@@H](O)CC[C@@](C)(C(=O)O)[C@H]1C[C@@H]3O	-	21	.	.	.	37	-
C[C@H]1CN([C@@H](C)CO)C(=O)c2cc(C#CC3CC3)cnc2O[C@H]1CN(C)Cc1cccc(C(=O)O)c1	-	.	.	.	.	.	.
COc1ccc(S(=O)(=O)Nc2ccc3c(c2)CC(=O)N([C@H](C)CO)C[C@H](C)[C@H](CN(C)Cc2ccc4c(c2)OCO4)O3)cc1	-	.	.	.	.	.	.
C[C@@H]1CCCCO[C@H](CN(C)S(=O)(=O)c2ccc(Cl)cc2)[C@@H](C)CN([C@@H](C)CO)C(=O)c2cc(NC(=O)Nc3ccccc3)ccc2O1	-	.	.	.	.	.	.
Cc1ccc(C)c(NC(=S)c2ccc3ccccc3n2)c1	76	8.5	-	-	-	-	10
CC(=O)Nc1sc2c(c1C#N)CCC(C)C2 (configuration not stated)	-	-	-	-	-	.	.
O=C(COc1ccc(Cl)cc1)NCC(=O)N1CCC2(CC1)NCCc1[nH]cnc12	-	9.7	-	-	-	-	-
N#Cc1c(N)nc2c(c1N)CC(CCl)O2 (configuration not stated)	.	9.7	-	-	-	-	-
Cn1cccc1CC(=O)NNC(=S)Nc1ccccc1Cl	.	8.3	-	-	-	-	-
O=C(c1nnsc1S(=O)(=O)c1ccc(Cl)cc1)N1CCOCC1	.	-	-	-	-	.	.
O=C(c1ccco1)N1CCN(c2ccc(F)cc2)CC1	.	18	-	-	-	-	5.8
Cc1ccc(-c2nnc(N3CCN(c4ccccn4)CC3)c3ccccc23)cc1	.	-	-	-	-	.	.
Nc1ccc(S(=O)(=O)Nc2cnc3c(Cl)cccc3n2)cc1	.	9.1	-	.	.	30.7	-
COc1ccccc1-c1cn(CC[C@H]2CC[C@@H](NC(=O)c3cnccn3)[C@@H](CO)O2)nn1	-	.	.	.	.	.	.
CNC[C@H]1OCCCC[C@@H](C)Oc2ccc(NS(C)(=O)=O)cc2C(=O)N([C@@H](C)CO)C[C@@H]1C	-	.	.	.	.	.	.
Cc1ccccc1-c1nnc(-c2ccccc2C)o1	.	-	-	-	-	.	.
c1ccc(-c2nnc(-c3ccccc3)o2)cc1	-	-	-	-	-	.	.
CCn1cnc2sc(C(=O)Oc3cccc(C)c3)c(C)c2c1=O	?	11	-	-	-	-	-
O=C(NCC[C@H]1CC[C@@H](NS(=O)(=O)Cc2ccccc2)[C@@H](CO)O1)C1CCOCC1	-	.	.	.	.	.	.
CC1=CC(=O)C=C(C)C1=NOS(=O)(=O)c1ccccc1	-	-	-	.	.	.	.
CC1(c2ccncc2)Nc2ccccc2-c2nc3ccccc3n21 (configuration not stated)	-	9.1	-	-	-	-	-

From PubChem
